Values joined by “and” are separate entries in the source; they are usually repeats but may differ in a detail not shown here. Equal values may be shown once. Inconclusive results are not listed. Where a call stands in place of a potency, no number is given. Active and inactive are the calls of the source. Unless noted, calls come from the whole dose curve; as a rule, active = well fitted curve in the direction sought with a large enough effect; inconclusive = small, poorly fitted or top-dose-only effect, or another doubt; inactive = no such curve, though single readings can be large; an effect the other way counts as inactive or inconclusive.
Tests used:
[1] = Cell Viability - Hek293 (AID 427;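 active = compounds whose dose-response curve shows a full or clear partial loss of cell viability, called from curve shape rather than a numeric limit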;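 note: potency is the fitted concentration of half-maximal effect; cells exposed to compound for 40 hours at 37 °C before reading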); settings: qHTS
Method in brief: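 Luminescent ATP content (CellTiter-Glo, 20 min at room temperature) was measured after a 40 hr, 37 °C compound exposure of HEK293 cells. AC50 values came from Hill-equation fits of qHTS concentration-response data normalized to DMSO and 100 uM tamoxifen.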

[2] = Cell Viability - H-4-II-E (AID 543); settings: H-4-II-E rat hepatoma viability; series mostly up to 92.2 µM; note: nearly all actives have a fitted effect of over 35% in size; note: potency is the fitted concentration of half-maximal effect
Method in brief: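 Luminescent ATP signal (CellTiter-Glo) served as the viability read-out, with cytotoxicity seen as a concentration-dependent ATP drop. Cells were treated for 40 hours in complete medium. AC50 values derive from Hill-equation modelling.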

[3] = Cellular Toxicity (caspase-3) N2a (AID 665); settings: N2a cells, luminescence, normalized: DMSO 0%, 10 µM staurosporine 100%; at 92.2 µM (top of the series);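 note: compound exposure lasted 16 h at 37 °C before readout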
Method in brief: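 N2a cells, 1500/well, 5 h settle at 37 °C; cpd 16 h, 37 °C; Caspase-Glo 3/7, 1 h RT; luminescence. Norm: DMSO = 0, 10 uM staurosporine = 100%. AC50, Hill fit.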

[4] = MultiTox-Fluor Cytotoxicity Assay - LYMP1-001 - Dead Cells (AID 946); settings: LYMP1-001 lymphoblastoid cells, dead-cell protease fluorescence; series mostly up to 92.2 µM
Method in brief: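 Cytotoxicity as increased dead-cell protease fluorescence (bis-AAF-R110, 485/520 nm), read 60 min after MultiTox-Fluor reagent. Human lymphoblastoid line exposed 16 h; Hill-fitted AC50, with DMSO as 0% and 15 uM tetraoctylammonium bromide as 100%.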

[5] = MultiTox-Fluor Cytotoxicity Assay - LYMP1-003 - Dead Cells (AID 961); settings: LYMP1-003 lymphoblastoid cells, dead-cell protease fluorescence; series mostly up to 92.2 µM; note: nearly all actives have a fitted effect of over 70% in size
Method in brief: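 Dead-cell protease release, detected as bis-AAF-R110 fluorescence at 485/520 nm, was measured in LYMP1-003 cells after 16 h compound treatment at 37 C. AC50 values came from Hill-modeled qHTS curves normalized to DMSO (0%) and 15 uM tetraoctylammonium bromide (100%).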

[6] = Cell Viability - LYMP2-007 (AID 979); settings: LYMP2-007 lymphoblastoid cell viability; series mostly up to 92.2 µM;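 note: cells exposed to compound for 24 h before reading; nearly all actives have a fitted effect of over 60% in size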; note: potency is the fitted concentration of half-maximal effect
Method in brief: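 Luminescent ATP signal (CellTiter-Glo) serves as the viability read-out after 24 hr compound treatment of lymphoblastoid cells in complete medium at 37 C. Concentration-response data were fitted to the Hill equation to give AC50 values.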

[7] = Cell Viability - LYMP2-026 (AID 989); settings: LYMP2-026 lymphoblastoid cell viability, qHTS; series mostly up to 92.2 µM; note: nearly all actives have a fitted effect of over 50% in size
Method in brief: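 Luminescent ATP signal (CellTiter-Glo, 30 min room temperature) measures viable lymphoblastoid cells after 24 hr compound treatment at 37 C. Decreased ATP reflects acute toxicity; AC50 values come from Hill-equation modeling.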

[8] = biological target: Bile acid receptor (Homo sapiens) (UniProt Q96RI1); assay: qHTS assay for small molecule antagonists of farnesoid X receptor signaling (AID 588526; calls by dose curve); settings: HEK293T FXR-UAS-bla, beta-lactamase ratio, antagonist mode; series mostly up to 76.7 µM
Chain of Bile acid receptor (Homo sapiens) (Q96RI1 whole entry, looked up): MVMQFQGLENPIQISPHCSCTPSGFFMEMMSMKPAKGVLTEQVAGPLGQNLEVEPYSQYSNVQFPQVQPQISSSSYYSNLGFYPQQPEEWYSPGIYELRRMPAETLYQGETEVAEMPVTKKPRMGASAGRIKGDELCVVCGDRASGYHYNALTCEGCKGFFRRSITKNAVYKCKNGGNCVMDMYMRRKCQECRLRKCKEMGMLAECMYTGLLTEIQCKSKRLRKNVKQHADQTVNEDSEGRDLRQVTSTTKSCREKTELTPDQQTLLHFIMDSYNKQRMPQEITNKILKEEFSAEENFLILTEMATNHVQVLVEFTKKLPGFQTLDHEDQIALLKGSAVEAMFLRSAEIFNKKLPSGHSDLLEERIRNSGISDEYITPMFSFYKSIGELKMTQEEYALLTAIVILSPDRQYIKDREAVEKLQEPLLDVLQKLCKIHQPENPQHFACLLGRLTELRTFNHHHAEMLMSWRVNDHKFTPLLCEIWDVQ
Method in brief: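 Beta-lactamase reporter antagonist mode: HEK293T FXR-UAS-bla cells, titrated compound, CDCA stimulation, 16 h 37 C, CCF4 dye 2 h RT. Data normalized to CDCA 50 uM and DMSO; Hill-fit IC50.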

[9] = biological target: Peroxisome proliferator-activated receptor delta (Homo sapiens) (UniProt Q03181); assay: qHTS assay for small molecule agonists of peroxisome proliferator-activated receptor delta signaling (AID 588534; calls by dose curve); settings: HEK293T PPARdelta-UAS-bla, beta-lactamase ratio, 18 h; series mostly up to 76.7 µM
Chain of Peroxisome proliferator-activated receptor delta (Homo sapiens) (Q03181 whole entry, looked up): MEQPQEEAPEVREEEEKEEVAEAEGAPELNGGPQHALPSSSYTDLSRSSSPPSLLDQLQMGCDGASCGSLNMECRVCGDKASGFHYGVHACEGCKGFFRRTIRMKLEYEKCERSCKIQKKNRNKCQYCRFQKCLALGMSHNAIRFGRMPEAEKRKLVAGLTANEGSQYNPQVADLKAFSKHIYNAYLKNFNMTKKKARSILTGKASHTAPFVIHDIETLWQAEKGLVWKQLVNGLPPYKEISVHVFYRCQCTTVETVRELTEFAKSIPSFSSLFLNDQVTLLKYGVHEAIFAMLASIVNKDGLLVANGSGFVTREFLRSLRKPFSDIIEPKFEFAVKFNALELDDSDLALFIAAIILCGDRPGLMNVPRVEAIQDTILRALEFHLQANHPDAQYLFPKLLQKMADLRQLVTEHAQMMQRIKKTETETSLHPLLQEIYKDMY
Method in brief: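 Fluorescence from CCF4 substrate cleavage by beta-lactamase reporter, read 2 hrs at RT, measured agonist activity. Compounds were tested with 18 hrs exposure at 37 C. Concentration-response data fitted to Hill equation.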

[10] = qHTS assay for small molecule antagonists of peroxisome proliferator-activated receptor delta signaling (AID 588535; active = well fitted inhibition curve with a large enough effect in the signal ratio, with a control signal flat, not every such curve was filed as active; the % refers to the signal ratio;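 for max response: cells co-treated with a PPAR-delta agonist as stimulator during compound exposure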); settings: HEK293T PPARd-UAS-bla, beta-lactamase FRET ratio, 18 h; 460 nm channel
Method in brief: (§1)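 HEK293T PPAR-delta-UAS-bla cells, 4000/well, 2% charcoal/dextran FBS; 5 h 37 C; cpd titration; 18 h 37 C; CCF4 2 h RT; FI 460/530 nm; Hill fit → IC50, efficacy.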

[11] = biological target: Peroxisome proliferator-activated receptor delta (Homo sapiens) (UniProt Q03181); assay: as above; settings: HEK293T PPARd-UAS-bla, beta-lactamase FRET ratio, 18 h; series mostly up to 76.7 µM
Method in brief: as §1

[12] = biological target: Retinoic acid receptor RXR-alpha (Homo sapiens) (UniProt P19793); assay: qHTS assay for small molecule agonists of retinoid X receptor alpha signaling (AID 588544; calls by dose curve); settings: HEK293T RXRa-UAS-bla, beta-lactamase reporter, 18 h; series mostly up to 76.7 µM
Chain of Retinoic acid receptor RXR-alpha (Homo sapiens) (P19793 whole entry, looked up): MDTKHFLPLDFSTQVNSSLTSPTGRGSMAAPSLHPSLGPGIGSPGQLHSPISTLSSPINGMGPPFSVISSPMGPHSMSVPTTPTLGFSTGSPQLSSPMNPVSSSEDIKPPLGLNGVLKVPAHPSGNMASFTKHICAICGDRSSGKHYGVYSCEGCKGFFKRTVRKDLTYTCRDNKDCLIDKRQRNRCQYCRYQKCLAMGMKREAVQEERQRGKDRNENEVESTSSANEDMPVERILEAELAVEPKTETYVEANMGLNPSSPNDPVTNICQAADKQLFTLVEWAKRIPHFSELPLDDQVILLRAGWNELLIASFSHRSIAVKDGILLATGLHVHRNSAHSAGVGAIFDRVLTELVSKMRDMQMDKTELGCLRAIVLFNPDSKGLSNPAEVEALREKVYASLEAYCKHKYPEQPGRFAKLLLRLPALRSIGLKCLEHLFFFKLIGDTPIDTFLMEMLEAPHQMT

[13] = biological target: Voltage-gated inwardly rectifying potassium channel KCNH2 (Homo sapiens) (UniProt Q12809); assay: qHTS Assay for Small Molecule Inhibitors of the Human hERG Channel Activity (AID 588834); settings: U2OS BacMam hERG, FluxOR thallium flux fluorescence; series mostly up to 92.2 µM;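 note: top concentration of the series differs between compounds; lower thallium flux fluorescence means stronger hERG block; nearly all actives have a fitted effect of over 50% in size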
Chain of Voltage-gated inwardly rectifying potassium channel KCNH2 (Homo sapiens) (Q12809 whole entry, looked up): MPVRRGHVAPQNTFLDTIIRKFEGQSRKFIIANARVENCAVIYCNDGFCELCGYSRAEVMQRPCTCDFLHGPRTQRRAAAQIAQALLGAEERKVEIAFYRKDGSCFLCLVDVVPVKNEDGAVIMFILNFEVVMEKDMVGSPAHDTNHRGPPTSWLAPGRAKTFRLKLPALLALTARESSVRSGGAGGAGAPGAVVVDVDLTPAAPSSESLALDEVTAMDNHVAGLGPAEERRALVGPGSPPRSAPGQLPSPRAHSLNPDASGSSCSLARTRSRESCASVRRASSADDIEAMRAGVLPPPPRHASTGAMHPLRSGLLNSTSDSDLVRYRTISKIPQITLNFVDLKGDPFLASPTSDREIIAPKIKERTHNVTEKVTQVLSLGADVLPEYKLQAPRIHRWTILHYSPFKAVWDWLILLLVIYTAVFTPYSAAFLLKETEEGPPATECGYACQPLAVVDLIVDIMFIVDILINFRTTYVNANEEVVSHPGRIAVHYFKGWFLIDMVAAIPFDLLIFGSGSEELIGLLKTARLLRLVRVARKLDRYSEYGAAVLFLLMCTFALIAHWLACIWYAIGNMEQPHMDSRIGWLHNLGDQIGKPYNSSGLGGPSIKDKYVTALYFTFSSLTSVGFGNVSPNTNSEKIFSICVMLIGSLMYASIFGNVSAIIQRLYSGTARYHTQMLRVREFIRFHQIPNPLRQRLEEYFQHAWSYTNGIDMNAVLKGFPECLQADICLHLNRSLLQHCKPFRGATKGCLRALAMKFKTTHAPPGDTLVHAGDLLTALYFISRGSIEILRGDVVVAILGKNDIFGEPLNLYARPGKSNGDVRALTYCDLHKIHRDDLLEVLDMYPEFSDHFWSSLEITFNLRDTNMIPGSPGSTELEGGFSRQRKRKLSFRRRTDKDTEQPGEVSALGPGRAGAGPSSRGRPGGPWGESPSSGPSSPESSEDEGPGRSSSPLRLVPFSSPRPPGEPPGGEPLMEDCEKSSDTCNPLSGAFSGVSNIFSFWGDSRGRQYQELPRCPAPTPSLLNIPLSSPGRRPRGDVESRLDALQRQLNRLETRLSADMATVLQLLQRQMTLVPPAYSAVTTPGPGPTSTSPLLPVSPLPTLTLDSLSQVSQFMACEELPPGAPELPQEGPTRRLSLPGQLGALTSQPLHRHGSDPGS
Method in brief: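 hERG-BacMam U2OS, 2000 cells/well; 0.7X FluxOR loading 1 hr RT dark; cpd ~10 min 37 °C; stim buffer; FDSS fluorescence 2 min @ 1 s; AC50 Hill fit.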

[14] = qHTS assay for small molecule disruptors of the mitochondrial membrane potential - 5 hr assay (AID 651755; calls by dose curve; note: nearly all actives have a fitted effect of over 40% in size); settings: JC-1-type ratio dye; series mostly up to 92.2 µM
Method in brief: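 HepG2, 2,000 cells/well, overnight attach; cpd or DMSO 5 hr, 37C/5% CO2; Mito-MPS 30 min 37C; fluor 490/535 + 540/590 nm.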

[15] = Cell Viability - NIH 3T3 (AID 541); settings: NIH 3T3 cell viability, qHTS; activity change, negative = cytotoxicity: at 92.2 µM (top of the series); note: nearly all actives have a fitted effect of over 25% in size
Method in brief: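 Luminescent ATP signal (CellTiter-Glo) served as the viability read-out after NIH 3T3 cells were exposed to compounds over a concentration range for 40 hr at 37 °C. Hill-equation modelling of concentration-response data gave AC50.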

[16] = Cell Viability - HUV-EC-C (AID 542); settings: HUV-EC-C endothelial cell viability, qHTS; series mostly up to 92.2 µM; note: nearly all actives have a fitted effect of over 35% in size
Method in brief: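 qHTS cytotoxicity: HUV-EC-C, 1000 cells/well, 5 hr settle, compound 40 hr 37 °C, CellTiter-Glo, luminescence. AC50 via Hill equation.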

[17] = biological target: Peroxisome proliferator-activated receptor gamma (Homo sapiens) (UniProt P37231); assay: qHTS assay for small molecule antagonists of peroxisome proliferator-activated receptor gamma signaling (AID 588537; active = well fitted inhibition curve with a large enough effect in the signal ratio, with a control signal flat, not every such curve was filed as active; the % refers to the signal ratio;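 note: reporter cells co-stimulated with 50 nM rosiglitazone agonist during compound treatment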); settings: HEK293 PPARg-UAS-bla, beta-lactamase ratio, antagonist mode; series mostly up to 76.8 µM
Chain of Peroxisome proliferator-activated receptor gamma (Homo sapiens) (P37231 whole entry, looked up): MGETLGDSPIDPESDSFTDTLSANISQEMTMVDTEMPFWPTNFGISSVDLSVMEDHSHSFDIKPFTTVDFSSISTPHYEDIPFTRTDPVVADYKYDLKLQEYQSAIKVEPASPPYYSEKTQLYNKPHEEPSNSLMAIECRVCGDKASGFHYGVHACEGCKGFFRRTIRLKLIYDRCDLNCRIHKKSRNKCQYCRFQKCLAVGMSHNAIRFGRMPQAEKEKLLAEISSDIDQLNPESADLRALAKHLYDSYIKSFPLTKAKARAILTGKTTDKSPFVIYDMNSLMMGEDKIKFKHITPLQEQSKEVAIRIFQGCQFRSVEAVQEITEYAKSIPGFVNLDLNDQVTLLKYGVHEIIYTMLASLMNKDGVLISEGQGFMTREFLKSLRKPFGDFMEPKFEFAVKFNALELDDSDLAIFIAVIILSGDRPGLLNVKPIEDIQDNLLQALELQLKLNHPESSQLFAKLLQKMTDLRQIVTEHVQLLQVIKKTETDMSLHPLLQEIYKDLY
Method in brief: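 Antagonist mode, beta-lactamase reporter in HEK293; charcoal/dextran FBS 1%; 3000 cells/well, 37 C 6-6.5 h; cpd titration + rosiglitazone 50 nM final, 16 h 37 C; CCF4, 2 h RT; 460/530 nm; Hill fit → IC50, efficacy.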

[18] = biological target: Thyroid hormone receptor beta (Homo sapiens) (UniProt P10828); assay: qHTS assay for small molecule antagonists of thyroid hormone receptor beta signaling (AID 588547; active = well fitted inhibition curve with a large enough effect in the signal ratio, with a control signal flat, not every such curve was filed as active; the % refers to the signal ratio;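 note: cells stimulated with 0.4 nM T3 agonist during compound exposure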); settings: TR-UAS-bla HEK293, beta-lactamase ratio, antagonist mode, 18 h
Chain of Thyroid hormone receptor beta (Homo sapiens) (P10828 whole entry, looked up): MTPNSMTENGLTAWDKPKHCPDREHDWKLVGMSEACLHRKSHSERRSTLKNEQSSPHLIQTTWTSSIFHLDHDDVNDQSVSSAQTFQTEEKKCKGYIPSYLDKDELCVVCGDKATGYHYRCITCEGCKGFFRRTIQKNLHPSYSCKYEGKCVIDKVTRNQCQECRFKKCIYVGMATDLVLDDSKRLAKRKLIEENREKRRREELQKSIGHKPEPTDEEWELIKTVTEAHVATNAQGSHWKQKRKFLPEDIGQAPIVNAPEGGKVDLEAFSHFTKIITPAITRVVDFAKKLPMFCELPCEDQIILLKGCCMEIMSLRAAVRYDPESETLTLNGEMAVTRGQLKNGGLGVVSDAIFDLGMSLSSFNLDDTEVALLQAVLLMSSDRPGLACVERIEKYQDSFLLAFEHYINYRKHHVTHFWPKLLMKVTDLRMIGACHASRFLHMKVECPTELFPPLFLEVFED
Method in brief: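 Inhibition of T3-driven (0.4nM final) beta-lactamase reporter activity was measured over 0.59 nM to 92 uM compound after 18 h at 37 C. The cells were GripTite HEK293 TR-UAS-bla in charcoal/dextran-stripped serum, with CCF4 ratio read-out and IC50 from Hill fits.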

[19] = qHTS assay for environmental chemicals that activate the Aryl hydrocarbon Receptor (AhR) signaling pathway (AID 651777); settings: 1A2-DRE human hepatoma cells, luciferase, 24 h; activation: stronger effect = higher value; note: nearly all actives have a fitted effect of over 15% in size
Method in brief: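 Human hepatoma 1A2-DRE cells, stably carrying a dioxin response element and CYP1A2 promoter driving luciferase, were exposed to compounds for 24 hr at 37 C and 5% CO2. Luciferase signal was then read after 30 min One-Glo at room temperature.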

[20] = biological target: Peroxisome proliferator-activated receptor alpha (Homo sapiens) (UniProt Q07869); assay: qHTS assay for small molecule agonists of the peroxisome proliferator-activated receptor alpha (PPARalpha) signaling pathway (AID 651778); settings: PathHunter PPARalpha complementation, chemiluminescence, 6 h; stronger effect = higher value
Chain of Peroxisome proliferator-activated receptor alpha (Homo sapiens) (Q07869 whole entry, looked up): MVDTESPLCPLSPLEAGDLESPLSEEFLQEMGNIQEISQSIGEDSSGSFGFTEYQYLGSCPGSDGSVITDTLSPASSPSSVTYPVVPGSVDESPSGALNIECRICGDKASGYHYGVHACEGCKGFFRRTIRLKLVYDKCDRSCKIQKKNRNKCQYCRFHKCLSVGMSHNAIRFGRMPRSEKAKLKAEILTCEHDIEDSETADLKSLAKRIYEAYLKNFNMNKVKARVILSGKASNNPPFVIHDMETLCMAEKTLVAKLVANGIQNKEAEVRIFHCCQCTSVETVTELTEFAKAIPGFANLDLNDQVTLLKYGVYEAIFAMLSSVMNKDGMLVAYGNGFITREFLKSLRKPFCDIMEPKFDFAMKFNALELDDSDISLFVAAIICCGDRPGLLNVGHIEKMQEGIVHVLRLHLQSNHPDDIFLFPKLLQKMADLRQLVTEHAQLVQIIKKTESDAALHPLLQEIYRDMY
Method in brief: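 Chemiluminescence from complemented enzyme reported PPARalpha activation in cells after 6 hr of compound treatment at 37 C. The detection reagent was incubated for 60 min at room temperature, and compounds were scored as agonists.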

Compound	Potency [1]	Potency [2]	caspase-3 activation [3]	Potency [4]	Potency [5]	Potency [6]	Potency [7]	outcome [8]	outcome [9]	max response [10]	Potency [11]	Potency [12]	Potency [13]	Potency [14]	activity change, negative = cytotoxicity [15]	Potency [16]	Potency [17]	activity change % (negative = inhibition) [18]	activation [19]	max response [20]
O=C(Cl)C(Cl)(Cl)Cl	> 92 µM (inactive)	inactive	0.525% (inactive)	inactive	inactive	inactive	inactive	inactive	inactive	6.34%	inactive	inactive	inactive	inactive						
Cc1ccc([N+](=O)[O-])cc1C	> 92 µM (inactive)	inactive	-3.15% (inactive)					inactive	inactive	-1.38%	inactive			inactive	-7.46% (inactive)	inactive	inactive	13% (inactive) and 10.3% (inactive)	-0.487% (inactive) and 1.08% (inactive)	-4.21% (inactive) and -1.01% (inactive)
CC(C)(OO)c1ccccc1	> 92 µM (inactive)	25.1 µM (active)	-2.62% (inactive)		inactive	31.6 µM (active)		inactive	inactive	-33%	inactive	inactive		inactive			inactive	14.1% (inactive) and -10.7% (inactive)	0.536% (inactive) and 0.232% (inactive)	-1.59% (inactive) and -0.102% (inactive)
CC(Cl)Cl	> 92 µM (inactive)		-4.66% (inactive)			inactive		inactive		2.53%	inactive		inactive	inactive	-15.4% (inactive)			-1.63% (inactive)		4.62% (inactive)
C=CC(N)=O	> 92 µM (inactive)	inactive	-0.525% (inactive) and -0.998% (inactive)	inactive	inactive	inactive	inactive			43.8% and 22.1%	inactive			inactive		inactive			0.655% (inactive) and -0.766% (inactive) and 0.336% (inactive)	
CCSC(=O)Cl	> 92 µM (inactive)				inactive	inactive		inactive	inactive			inactive					inactive	-1.08% (inactive)		0.356% (inactive)
ClC(Cl)=C(Cl)C(Cl)=C(Cl)Cl	> 92 µM (inactive)	inactive	-2.34% (inactive)				inactive		inactive	-24.7% and -5.61%	inactive	inactive		inactive	-27.5% (inactive)			-2.4% (inactive)	-0.54% (inactive) and -2.12% (inactive)	-0.178% (inactive) and -1.05% (inactive)
BrCCBr	> 92 µM (inactive)			inactive						-6.18% and 14.8%	inactive						inactive		-1.12% (inactive) and 0.568% (inactive)	-2.04% (inactive) and -4.02% (inactive)

From PubChem BioAssay (NCATS)
